Assay results as given in PubChem BioAssay.
Values without a mark were called inactive. The source made the active and inactive calls. Rule as the data show it, unless noted: active = inhibition above about 28%; inactive = the rest.

test system: not listed separately; test: StAR promoter reporter inhibitors, counter-screen for LRH-1 inverse agonist project, cell-based, luminescence, high throughput (AID 651611); details: StAR promoter luciferase reporter counterscreen, at 3.6 µM, stronger effect = higher value

SMILES	inhibition
CCCCCc1c(CC)ncn1CCc1ccccc1OC	-2.24%
COc1ccccc1-c1cc(NC=O)c2ncc(-c3ccc(S(C)(=O)=O)cc3)n2c1	31.8% (active)
C=CC(=O)Nc1cccc(Oc2ncnc3[nH]cc(-c4cnc5ccccc5c4)c23)c1	27.3%
COc1ccc(-c2c(C)cc3oc(=O)cc(-c4ccccc4)c3c2C)cc1	10.6%
O=C(CCl)N1CCN(S(=O)(=O)Cc2ccccc2)CC1	25.3%
CC1C/C(=C\c2cccnc2)C(=O)/C(=C/c2cccnc2)C1 (stereo not drawn)	61.9% (active)
COc1ccc(NC(=O)CN2C(=O)NC3(CCCc4ccccc43)C2=O)c(OC)c1 (stereo not drawn)	12.3%
O=C(Nc1ccc(S(=O)(=O)N2CCCC2)cc1)c1ccc([N+](=O)[O-])o1	26.2%
O=C1C=C(c2ccccc2)OC2(CCCC2)O1	19.8%
O=C(CC1C(=O)NCCN1C(=S)Nc1ccccc1)Nc1ccc2c(c1)OCCO2 (stereo not drawn)	10.3%
CCOc1ccc(NC(=O)Cn2cc(C(=O)C3CC3)c3ccccc32)cc1	5.9%
c1ccc2c(c1)CCN(c1ncnc3c1[nH]c1ccccc13)C2	25.5%
COc1ccc(Oc2ccc(NC(=O)c3ccccc3C)cc2)cc1	8.67%
CC1(c2ccc3ccccc3c2)NC(=O)N(CC(=O)N2CCN(Cc3ccc(C#N)cc3)CC2)C1=O (stereo not drawn)	32.1% (active)
CCCCCCCn1ccc(=N)cc1	44.1% (active)
O=C(Nc1cccnc1)c1ccc([N+](=O)[O-])s1	25.4%
CCS(=O)(=O)N1Cc2cc(C(=O)NCC3CC3)nc(-c3cccc(-c4cccnc4)c3)c2[C@@H]1CCO	8.53%
CCOC(=O)C1CCN(Cc2cc(Cl)c3ccccc3c2O)CC1	1.44%
O=[N+]([O-])c1cc2ncccc2c2ncccc12	42.1% (active)
Nc1ccc(C(=O)NN2C(=O)[C@H](Cl)C2c2ccc(Cl)cc2)cc1 (stereo partly drawn)	8.81%

SMILES	inhibition
Cc1ccc(C(=O)Sc2cccccc2=O)cc1	98.1% (active)
COc1cccc(-c2cnc3c(NC=O)cc(-c4ccc(S(C)(=O)=O)cc4)cn23)c1	30.2% (active)
Cc1c(NC(=O)c2ccc([N+](=O)[O-])o2)cccc1-c1nc2ncccc2o1	13.3%
NC1=CC(=O)C(=O)c2ccccc21	29.2% (active)
COc1ccccc1NC(=O)c1ccc(NC(=O)COC(=O)C(C)C)cc1	12.5%
COc1ccc(CCNC(=O)CSC2=Nc3ccccc3C3=NC(C(C)C)C(=O)N23)cc1OC (stereo not drawn)	21.5%
Cc1nc2ccccc2n1Cc1ccc(Cl)cc1	8.73%
CCOC(=O)c1ccc(Nc2nc(-c3cccnc3)nc3ccccc23)cc1	44.5% (active)
COc1cc(C2CC(=O)c3c([nH]c(C(=O)OCCOC(C)C)c3C)C2)cc(OC)c1OC (stereo not drawn)	24.2%
COc1ccc(NC(=O)CSc2ncnc3c2cnn3Cc2ccccc2)cc1	16.1%
Cc1ccc[n+](CC(=O)Nc2ccc([N+](=O)[O-])cc2)c1	12.6%
Cc1cc(OCC(=O)N2CCC(O)CC2)c2c(C)cc(=O)oc2c1	5.07%
CC(C)n1c(SCC(=O)Nc2ccc(N3CCOCC3)cc2)nnc1-c1ccco1	4.53%
C#CCN(C[C@@H]1[C@@H](OC(=O)NCC2CCCCC2)[C@@H](OC(=O)NCC2CCCCC2)Cn2c(=O)ccc(=O)n21)S(=O)(=O)c1ccc(C)cc1	38.3% (active)
Cn1cc(Cl)c(C(=O)OCC(=O)Nc2ccc(S(N)(=O)=O)cc2)n1	10.9%
CCOc1ccc(NC(=O)CSc2nc3ccccc3c(=O)n2CCCC(=O)NCC2CCCO2)cc1 (stereo not drawn)	1.46%
CCOc1ccc(NC(=O)CSc2nnc(CNC(=O)c3cccs3)o2)cc1	20%
NC(=S)N/N=C/c1ccc(C(F)(F)F)cc1	-1.87%
O=C(OCC(=O)N1CCN(c2ccccc2)CC1)c1ccc2ccccc2n1	9.44%

biological target: Nuclear receptor subfamily 5 group A member 2 (Homo sapiens) (UniProt O00482); test: NR5A2 activity suppression in reporter cells – cell-based, luminescence, confirmation (AID 651613; in the data active = inhibition above about 42%;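 also: HEK293T cells co-transfected with LRH-1 and StAR promoter luciferase reporter; 0% = vehicle wells and 100% = parental cells lacking receptor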); details: cell-based LRH-1 luciferase reporter, inverse agonism; at 3.6 µM; stronger effect = higher value
Sequence (O00482 whole entry, looked up): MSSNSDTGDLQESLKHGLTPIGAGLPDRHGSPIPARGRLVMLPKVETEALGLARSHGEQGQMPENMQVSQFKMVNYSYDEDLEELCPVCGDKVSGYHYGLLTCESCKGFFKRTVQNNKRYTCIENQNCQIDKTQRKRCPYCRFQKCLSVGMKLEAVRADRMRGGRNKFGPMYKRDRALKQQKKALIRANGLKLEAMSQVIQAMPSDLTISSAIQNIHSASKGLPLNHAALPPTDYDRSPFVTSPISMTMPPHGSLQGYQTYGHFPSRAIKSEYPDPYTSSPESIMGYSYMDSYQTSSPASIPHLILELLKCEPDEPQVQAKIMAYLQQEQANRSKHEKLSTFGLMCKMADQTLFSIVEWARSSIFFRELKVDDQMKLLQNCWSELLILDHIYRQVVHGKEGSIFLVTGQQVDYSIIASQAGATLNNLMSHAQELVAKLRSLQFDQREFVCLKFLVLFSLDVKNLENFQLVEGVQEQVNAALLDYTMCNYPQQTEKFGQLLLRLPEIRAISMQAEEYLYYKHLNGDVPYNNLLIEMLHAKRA

SMILES	inhibition
CCCCCc1c(CC)ncn1CCc1ccccc1OC	23.2%
COc1ccccc1-c1cc(NC=O)c2ncc(-c3ccc(S(C)(=O)=O)cc3)n2c1	42.8% (active)
C=CC(=O)Nc1cccc(Oc2ncnc3[nH]cc(-c4cnc5ccccc5c4)c23)c1	67.9% (active)
COc1ccc(-c2c(C)cc3oc(=O)cc(-c4ccccc4)c3c2C)cc1	54.8% (active)
O=C(CCl)N1CCN(S(=O)(=O)Cc2ccccc2)CC1	52.9% (active)
CC1C/C(=C\c2cccnc2)C(=O)/C(=C/c2cccnc2)C1 (stereo not drawn)	100% (active)
COc1ccc(NC(=O)CN2C(=O)NC3(CCCc4ccccc43)C2=O)c(OC)c1 (stereo not drawn)	50.9% (active)
O=C(Nc1ccc(S(=O)(=O)N2CCCC2)cc1)c1ccc([N+](=O)[O-])o1	58.8% (active)
O=C1C=C(c2ccccc2)OC2(CCCC2)O1	67.3% (active)
O=C(CC1C(=O)NCCN1C(=S)Nc1ccccc1)Nc1ccc2c(c1)OCCO2 (stereo not drawn)	53.8% (active)
CCOc1ccc(NC(=O)Cn2cc(C(=O)C3CC3)c3ccccc32)cc1	44.1% (active)
c1ccc2c(c1)CCN(c1ncnc3c1[nH]c1ccccc13)C2	68.5% (active)
COc1ccc(Oc2ccc(NC(=O)c3ccccc3C)cc2)cc1	38.8%
CC1(c2ccc3ccccc3c2)NC(=O)N(CC(=O)N2CCN(Cc3ccc(C#N)cc3)CC2)C1=O (stereo not drawn)	66.1% (active)
CCCCCCCn1ccc(=N)cc1	86.7% (active)
O=C(Nc1cccnc1)c1ccc([N+](=O)[O-])s1	43.8% (active)
CCS(=O)(=O)N1Cc2cc(C(=O)NCC3CC3)nc(-c3cccc(-c4cccnc4)c3)c2[C@@H]1CCO	47.6% (active)
CCOC(=O)C1CCN(Cc2cc(Cl)c3ccccc3c2O)CC1	10.1%
O=[N+]([O-])c1cc2ncccc2c2ncccc12	56.2% (active)
Nc1ccc(C(=O)NN2C(=O)[C@H](Cl)C2c2ccc(Cl)cc2)cc1 (stereo partly drawn)	43.1% (active)

SMILES	inhibition
Cc1ccc(C(=O)Sc2cccccc2=O)cc1	107% (active)
COc1cccc(-c2cnc3c(NC=O)cc(-c4ccc(S(C)(=O)=O)cc4)cn23)c1	61.5% (active)
Cc1c(NC(=O)c2ccc([N+](=O)[O-])o2)cccc1-c1nc2ncccc2o1	66.2% (active)
NC1=CC(=O)C(=O)c2ccccc21	54.9% (active)
COc1ccccc1NC(=O)c1ccc(NC(=O)COC(=O)C(C)C)cc1	62.7% (active)
COc1ccc(CCNC(=O)CSC2=Nc3ccccc3C3=NC(C(C)C)C(=O)N23)cc1OC (stereo not drawn)	62.3% (active)
Cc1nc2ccccc2n1Cc1ccc(Cl)cc1	56.1% (active)
CCOC(=O)c1ccc(Nc2nc(-c3cccnc3)nc3ccccc23)cc1	49.6% (active)
COc1cc(C2CC(=O)c3c([nH]c(C(=O)OCCOC(C)C)c3C)C2)cc(OC)c1OC (stereo not drawn)	40%
COc1ccc(NC(=O)CSc2ncnc3c2cnn3Cc2ccccc2)cc1	49.6% (active)
Cc1ccc[n+](CC(=O)Nc2ccc([N+](=O)[O-])cc2)c1	63.1% (active)
Cc1cc(OCC(=O)N2CCC(O)CC2)c2c(C)cc(=O)oc2c1	44.8% (active)
CC(C)n1c(SCC(=O)Nc2ccc(N3CCOCC3)cc2)nnc1-c1ccco1	55.5% (active)
C#CCN(C[C@@H]1[C@@H](OC(=O)NCC2CCCCC2)[C@@H](OC(=O)NCC2CCCCC2)Cn2c(=O)ccc(=O)n21)S(=O)(=O)c1ccc(C)cc1	62.4% (active)
Cn1cc(Cl)c(C(=O)OCC(=O)Nc2ccc(S(N)(=O)=O)cc2)n1	55.2% (active)
CCOc1ccc(NC(=O)CSc2nc3ccccc3c(=O)n2CCCC(=O)NCC2CCCO2)cc1 (stereo not drawn)	41.9% (active)
CCOc1ccc(NC(=O)CSc2nnc(CNC(=O)c3cccs3)o2)cc1	60.3% (active)
NC(=S)N/N=C/c1ccc(C(F)(F)F)cc1	48.1% (active)
O=C(OCC(=O)N1CCN(c2ccccc2)CC1)c1ccc2ccccc2n1	33%
